From paper PMC10812921, “Transcriptional Coactivator BOB1 (OBF1, OCA-B) Modulates the Specificity of DNA Recognition by the POU-Domain Factors OCT1 and OCT2 in a Monomeric Configuration”

What was measured:
POU1 (OCT1 POU domain) = POU1 (OCT1 POU domain) (human, UniProt P14859 260-458); assay: EMSA-SELEX-seq; no BOB1; 20 mM Tris-HCl pH 7.6, 140 mM NaCl, 10% glycerol, 0.5 mM EDTA, 0.05% Triton X-100, 0.1 mg/mL BSA, 0.1 mg/mL poly(dI-dC), 5 mM DTT, room temperature, 20 min; high values mean tight binding; conditions: protein: recombinant; dsDNA, one strand shown
Summary of the method: (§1)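 Binding preference is reported as the percentage of sequenced 8-mers that match a motif pattern. Tagged POU-domain proteins were made in E. coli BL21, purified under denaturing conditions and renatured. A 30 ng portion was combined with 300 ng of a PCR-amplified double-stranded random 35-nt library, with or without 28 ng coactivator protein, in 20 μL Tris–HCl pH 7.6 binding buffer for 20 min at RT. Complex bands were excised from native 6% PAGE, eluted and PCR-amplified over four rounds before Illumina sequencing.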

POU2 (OCT2 POU domain) = biological target: T1, POU2 (OCT2 POU domain) (human, UniProt P09086 175-386); assay: as above; conditions: protein: recombinant; dsDNA, one strand shown
T1 sequence: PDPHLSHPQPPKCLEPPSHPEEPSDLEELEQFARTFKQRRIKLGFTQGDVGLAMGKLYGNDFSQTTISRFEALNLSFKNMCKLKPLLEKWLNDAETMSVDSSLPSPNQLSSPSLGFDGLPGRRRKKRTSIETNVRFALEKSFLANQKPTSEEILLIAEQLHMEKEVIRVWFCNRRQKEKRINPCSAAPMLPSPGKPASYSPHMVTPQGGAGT
Summary of the method: as §1

[1] = biological target: POU1 (OCT1 POU domain);BOB1 (OBF1, OCA-B) (human;human, UniProt P14859;Q16633 260-458;1-256, |); assay: EMSA-SELEX-seq; with BOB1 (ternary complex band); 20 mM Tris-HCl pH 7.6, 140 mM NaCl, 10% glycerol, 0.5 mM EDTA, 0.05% Triton X-100, 0.1 mg/mL BSA, 0.1 mg/mL poly(dI-dC), 5 mM DTT, room temperature, 20 min; high values mean tight binding; conditions: protein: recombinant;recombinant; copies: 1;1; dsDNA, one strand shown
Summary of the method: as §1

[2] = biological target: T2, POU2 (OCT2 POU domain);BOB1 (OBF1, OCA-B) (human;human, UniProt P09086;Q16633 175-386;1-256, |); assay: as above; conditions: protein: recombinant;recombinant; copies: 1;1; dsDNA, one strand shown
T2 sequence 1: T1 sequence
T2 sequence 2: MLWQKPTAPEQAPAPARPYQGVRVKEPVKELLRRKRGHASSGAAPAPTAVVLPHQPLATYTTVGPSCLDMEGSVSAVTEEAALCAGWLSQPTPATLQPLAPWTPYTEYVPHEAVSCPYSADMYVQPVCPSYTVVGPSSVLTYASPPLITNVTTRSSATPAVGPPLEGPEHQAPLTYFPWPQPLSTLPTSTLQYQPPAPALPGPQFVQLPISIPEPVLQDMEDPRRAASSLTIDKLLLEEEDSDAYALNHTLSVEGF
Summary of the method: as §1

Chain of POU1 (OCT1 POU domain) (P14859 260-458): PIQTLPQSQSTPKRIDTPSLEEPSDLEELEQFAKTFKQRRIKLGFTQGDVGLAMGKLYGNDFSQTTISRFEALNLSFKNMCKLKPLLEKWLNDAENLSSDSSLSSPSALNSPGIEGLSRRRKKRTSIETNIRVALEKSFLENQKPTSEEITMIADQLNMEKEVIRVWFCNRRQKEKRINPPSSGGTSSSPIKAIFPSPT

Sequence	binding signal (POU1 (OCT1 POU domain))	binding signal (POU2 (OCT2 POU domain))	binding signal [1]	binding signal [2]
AACAGAAC	0.0183 % of ANNNNAAN 8-mers	0.0242 % of ANNNNAAN 8-mers	0.018 % of ANNNNAAN 8-mers	0.0231 % of ANNNNAAN 8-mers
AGTTCAAT	0.0446 % of ANNNNAAN 8-mers	0.0432 % of ANNNNAAN 8-mers	0.046 % of ANNNNAAN 8-mers	0.0421 % of ANNNNAAN 8-mers
ACGCAAAG	0.098 % of ANNNNAAN 8-mers	0.061 % of ANNNNAAN 8-mers	0.163 % of ANNNNAAN 8-mers	0.0809 % of ANNNNAAN 8-mers
ACTGCAAT	0.0301 % of ANNNNAAN 8-mers	0.0213 % of ANNNNAAN 8-mers	0.0367 % of ANNNNAAN 8-mers	0.0248 % of ANNNNAAN 8-mers
ATCCCAAA	0.0263 % of ANNNNAAN 8-mers	0.0253 % of ANNNNAAN 8-mers	0.0343 % of ANNNNAAN 8-mers	0.0297 % of ANNNNAAN 8-mers
ATAGCAAT	0.0515 % of ANNNNAAN 8-mers	0.0495 % of ANNNNAAN 8-mers	0.0445 % of ANNNNAAN 8-mers	0.0487 % of ANNNNAAN 8-mers
AGTATAAA	0.0744 % of ANNNNAAN 8-mers	0.08 % of ANNNNAAN 8-mers	0.0585 % of ANNNNAAN 8-mers	0.0479 % of ANNNNAAN 8-mers
ACCCTAAG	0.0118 % of ANNNNAAN 8-mers	0.0178 % of ANNNNAAN 8-mers	0.0133 % of ANNNNAAN 8-mers	0.0107 % of ANNNNAAN 8-mers
ACCGTAAG	0.0191 % of ANNNNAAN 8-mers	0.0155 % of ANNNNAAN 8-mers	0.0195 % of ANNNNAAN 8-mers	0.0281 % of ANNNNAAN 8-mers
AGCCTAAA	0.0271 % of ANNNNAAN 8-mers	0.0316 % of ANNNNAAN 8-mers	0.0191 % of ANNNNAAN 8-mers	0.0206 % of ANNNNAAN 8-mers
AGGATAAT	0.168 % of ANNNNAAN 8-mers	0.209 % of ANNNNAAN 8-mers	0.0952 % of ANNNNAAN 8-mers	0.106 % of ANNNNAAN 8-mers
ATGTAAAC	0.249 % of ANNNNAAN 8-mers	0.196 % of ANNNNAAN 8-mers	0.293 % of ANNNNAAN 8-mers	0.227 % of ANNNNAAN 8-mers
ACTAGAAC	0.016 % of ANNNNAAN 8-mers	0.0207 % of ANNNNAAN 8-mers	0.0144 % of ANNNNAAN 8-mers	0.0149 % of ANNNNAAN 8-mers
AACAAAAC	0.0587 % of ANNNNAAN 8-mers	0.0409 % of ANNNNAAN 8-mers	0.0987 % of ANNNNAAN 8-mers	0.0636 % of ANNNNAAN 8-mers
ACCAAAAT	0.0446 % of ANNNNAAN 8-mers	0.0397 % of ANNNNAAN 8-mers	0.055 % of ANNNNAAN 8-mers	0.0537 % of ANNNNAAN 8-mers
ACTCAAAA	0.0427 % of ANNNNAAN 8-mers	0.0339 % of ANNNNAAN 8-mers	0.046 % of ANNNNAAN 8-mers	0.0363 % of ANNNNAAN 8-mers
AATTGAAA	0.113 % of ANNNNAAN 8-mers	0.131 % of ANNNNAAN 8-mers	0.114 % of ANNNNAAN 8-mers	0.0817 % of ANNNNAAN 8-mers
AGTGCAAT	0.0347 % of ANNNNAAN 8-mers	0.0455 % of ANNNNAAN 8-mers	0.0367 % of ANNNNAAN 8-mers	0.0396 % of ANNNNAAN 8-mers
ATAGCAAG	0.032 % of ANNNNAAN 8-mers	0.0363 % of ANNNNAAN 8-mers	0.0394 % of ANNNNAAN 8-mers	0.0454 % of ANNNNAAN 8-mers

Sequence	binding signal (POU1 (OCT1 POU domain))	binding signal (POU2 (OCT2 POU domain))	binding signal [1]	binding signal [2]
AATCCAAG	0.0324 % of ANNNNAAN 8-mers	0.0339 % of ANNNNAAN 8-mers	0.0425 % of ANNNNAAN 8-mers	0.0371 % of ANNNNAAN 8-mers
AATCCAAT	0.0507 % of ANNNNAAN 8-mers	0.0552 % of ANNNNAAN 8-mers	0.0605 % of ANNNNAAN 8-mers	0.0504 % of ANNNNAAN 8-mers
ATAGTAAA	0.12 % of ANNNNAAN 8-mers	0.115 % of ANNNNAAN 8-mers	0.128 % of ANNNNAAN 8-mers	0.106 % of ANNNNAAN 8-mers
AGGCGAAC	0.0183 % of ANNNNAAN 8-mers	0.0247 % of ANNNNAAN 8-mers	0.0207 % of ANNNNAAN 8-mers	0.0305 % of ANNNNAAN 8-mers
AGTTAAAC	0.0461 % of ANNNNAAN 8-mers	0.0593 % of ANNNNAAN 8-mers	0.0499 % of ANNNNAAN 8-mers	0.0553 % of ANNNNAAN 8-mers
ATAATAAC	0.0873 % of ANNNNAAN 8-mers	0.101 % of ANNNNAAN 8-mers	0.0496 % of ANNNNAAN 8-mers	0.0603 % of ANNNNAAN 8-mers
ATGCGAAC	0.04 % of ANNNNAAN 8-mers	0.0357 % of ANNNNAAN 8-mers	0.0386 % of ANNNNAAN 8-mers	0.0347 % of ANNNNAAN 8-mers
ATAACAAC	0.0252 % of ANNNNAAN 8-mers	0.0391 % of ANNNNAAN 8-mers	0.0222 % of ANNNNAAN 8-mers	0.0347 % of ANNNNAAN 8-mers
ACATGAAG	0.0378 % of ANNNNAAN 8-mers	0.0449 % of ANNNNAAN 8-mers	0.03 % of ANNNNAAN 8-mers	0.0355 % of ANNNNAAN 8-mers
ACACCAAA	0.0149 % of ANNNNAAN 8-mers	0.0184 % of ANNNNAAN 8-mers	0.0121 % of ANNNNAAN 8-mers	0.0149 % of ANNNNAAN 8-mers
ATATCAAG	0.0641 % of ANNNNAAN 8-mers	0.0552 % of ANNNNAAN 8-mers	0.0453 % of ANNNNAAN 8-mers	0.0479 % of ANNNNAAN 8-mers
AAGTCAAA	0.141 % of ANNNNAAN 8-mers	0.113 % of ANNNNAAN 8-mers	0.258 % of ANNNNAAN 8-mers	0.165 % of ANNNNAAN 8-mers
AACCTAAA	0.0206 % of ANNNNAAN 8-mers	0.0391 % of ANNNNAAN 8-mers	0.0242 % of ANNNNAAN 8-mers	0.0264 % of ANNNNAAN 8-mers
ATTGTAAC	0.0362 % of ANNNNAAN 8-mers	0.0374 % of ANNNNAAN 8-mers	0.0336 % of ANNNNAAN 8-mers	0.0371 % of ANNNNAAN 8-mers
ACCCGAAA	0.0172 % of ANNNNAAN 8-mers	0.019 % of ANNNNAAN 8-mers	0.0168 % of ANNNNAAN 8-mers	0.014 % of ANNNNAAN 8-mers
AGCCAAAC	0.0194 % of ANNNNAAN 8-mers	0.0196 % of ANNNNAAN 8-mers	0.0261 % of ANNNNAAN 8-mers	0.0182 % of ANNNNAAN 8-mers
ATTCAAAG	0.281 % of ANNNNAAN 8-mers	0.201 % of ANNNNAAN 8-mers	0.314 % of ANNNNAAN 8-mers	0.242 % of ANNNNAAN 8-mers
ATCTAAAC	0.0229 % of ANNNNAAN 8-mers	0.0374 % of ANNNNAAN 8-mers	0.0379 % of ANNNNAAN 8-mers	0.0495 % of ANNNNAAN 8-mers
